# From PubChem BioAssay (EPA / NIEHS)
# Records with an inconclusive call do not appear. Active and inactive are the calls of the source. The calls were made as follows: active = hit-call score of the fitted dose curve at least 0.9, where 1 is the maximum; inconclusive = response in the unintended direction; inactive = score below 0.9.
# Assays:
# [1] = target: rat Thyrotropin Releasing Hormone Receptor (TRH), Trhr (gene 25570) (UniProt Q01717); assay: NVS_GPCR_rTRH: NovaScreen (NVS) G Protein-Coupled Receptor Assay for rat Thyrotropin Releasing Hormone Receptor (TRH) (AID 2283329);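 also: hit means lower bound tracer signal versus DMSO baseline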
# Outline: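 Rat forebrain membrane prep, radioligand displacement, filter scintillation readout at 4 h. Single conc 25 uM, duplicate; actives retested as concentration series. DMSO = negative control/baseline.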
# [2] = target: human Androgen Receptor (AR), AR (gene 367) (UniProt P10275); assay: NVS_NR_hAR: NovaScreen (NVS) Nuclear Receptor Binding Assay for human Androgen Receptor (AR) (AID 2283332)
# Outline: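 Radioligand competitive binding, scintillation read-out, in cell-free extract from LnCAP, measured 20 h after dosing. Screened first in duplicate at 25 uM, then concentration series for actives; activity fitted against DMSO.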
# [3] = target: Small conductance calcium-activated potassium channel protein 1 (Rattus norvegicus) (UniProt P70606); assay: NVS_IC_rKCaCh: NovaScreen (NVS) Ion Channel Assay for rat Potassium Channel, Ca2+ Act., VI (KCaCh) (AID 2283336)
# Outline: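 Radioligand binding to rat forebrain membranes, cell-free, read 1 hour after dosing by filter-based scintillation counting. Compounds first run in duplicate at 25 uM, actives then in concentration series; loss of signal vs DMSO indicates displacement.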
# Sequence of human Androgen Receptor (AR), AR (gene 367) (P10275 whole entry, looked up): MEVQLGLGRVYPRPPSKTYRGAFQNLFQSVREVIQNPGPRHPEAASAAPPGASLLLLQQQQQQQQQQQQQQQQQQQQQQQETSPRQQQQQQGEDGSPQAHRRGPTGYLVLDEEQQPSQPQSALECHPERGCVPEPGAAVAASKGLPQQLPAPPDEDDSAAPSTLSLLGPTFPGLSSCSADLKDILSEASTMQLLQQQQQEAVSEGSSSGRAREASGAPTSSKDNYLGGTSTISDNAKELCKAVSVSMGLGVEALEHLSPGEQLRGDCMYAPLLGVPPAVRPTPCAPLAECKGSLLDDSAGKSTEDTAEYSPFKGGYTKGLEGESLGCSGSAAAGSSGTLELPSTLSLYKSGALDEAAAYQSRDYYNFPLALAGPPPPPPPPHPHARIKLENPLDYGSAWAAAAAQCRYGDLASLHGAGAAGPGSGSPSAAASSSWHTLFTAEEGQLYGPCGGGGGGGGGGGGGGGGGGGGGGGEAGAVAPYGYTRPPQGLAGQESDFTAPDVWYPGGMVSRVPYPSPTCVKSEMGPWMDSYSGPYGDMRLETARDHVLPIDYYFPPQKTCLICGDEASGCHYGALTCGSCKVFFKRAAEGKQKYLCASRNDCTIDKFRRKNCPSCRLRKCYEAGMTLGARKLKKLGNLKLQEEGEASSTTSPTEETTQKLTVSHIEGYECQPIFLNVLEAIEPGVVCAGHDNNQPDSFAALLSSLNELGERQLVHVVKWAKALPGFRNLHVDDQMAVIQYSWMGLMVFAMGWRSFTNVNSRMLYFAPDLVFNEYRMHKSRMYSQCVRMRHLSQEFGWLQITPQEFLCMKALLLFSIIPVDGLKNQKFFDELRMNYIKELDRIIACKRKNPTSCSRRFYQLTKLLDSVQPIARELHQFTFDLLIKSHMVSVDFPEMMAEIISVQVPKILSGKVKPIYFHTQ
# Sequence of Small conductance calcium-activated potassium channel protein 1 (Rattus norvegicus) (P70606 whole entry, looked up): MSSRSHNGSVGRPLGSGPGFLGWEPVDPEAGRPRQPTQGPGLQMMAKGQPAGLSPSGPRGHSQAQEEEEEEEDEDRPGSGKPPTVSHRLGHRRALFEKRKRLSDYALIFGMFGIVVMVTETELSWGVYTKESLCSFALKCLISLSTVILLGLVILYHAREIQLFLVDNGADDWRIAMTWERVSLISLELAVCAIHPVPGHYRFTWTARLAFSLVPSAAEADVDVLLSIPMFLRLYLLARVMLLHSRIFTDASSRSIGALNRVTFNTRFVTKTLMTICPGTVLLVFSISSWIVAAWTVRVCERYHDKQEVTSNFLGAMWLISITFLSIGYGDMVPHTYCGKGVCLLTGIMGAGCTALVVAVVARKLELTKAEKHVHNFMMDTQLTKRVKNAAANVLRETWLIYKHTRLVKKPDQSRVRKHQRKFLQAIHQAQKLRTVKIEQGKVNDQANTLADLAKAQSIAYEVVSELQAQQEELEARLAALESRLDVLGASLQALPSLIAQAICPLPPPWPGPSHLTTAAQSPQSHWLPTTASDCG
# Sequence of rat Thyrotropin Releasing Hormone Receptor (TRH), Trhr (gene 25570) (Q01717 whole entry, looked up): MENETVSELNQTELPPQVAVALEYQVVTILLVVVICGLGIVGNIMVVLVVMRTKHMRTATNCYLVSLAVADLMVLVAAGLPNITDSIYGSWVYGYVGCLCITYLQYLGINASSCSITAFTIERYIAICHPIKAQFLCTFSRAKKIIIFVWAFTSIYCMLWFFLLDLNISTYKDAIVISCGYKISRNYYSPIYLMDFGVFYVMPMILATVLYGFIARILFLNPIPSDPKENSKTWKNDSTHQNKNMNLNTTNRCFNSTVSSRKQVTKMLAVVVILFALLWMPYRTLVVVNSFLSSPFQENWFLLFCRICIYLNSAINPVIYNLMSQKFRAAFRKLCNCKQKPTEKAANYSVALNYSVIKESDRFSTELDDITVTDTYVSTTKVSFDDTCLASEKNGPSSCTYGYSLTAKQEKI
smiles,measurement,setting,value
O=C(NS(=O)(=O)/C=C/c1ccccc1)c1ccc(F)cc1Cl,AC50,[1],2.5 nM (active)
Oc1ccc2c(c1)-c1ccccc1C2,AC50,[2],6890 nM (active)
O=C(O)c1cccc(N(Cc2cccnc2)c2ccc(OC(F)F)c(OC(F)F)c2)c1,AC50,[2],18.6 nM (active)
CCOCCO,outcome,[3],inactive
